The source of these data is PubChem BioAssay (NCATS).

In assay [1] the target is Peroxisome proliferator-activated receptor delta (Homo sapiens) (UniProt Q03181). The assay can be described thus: qHTS assay for small molecule antagonists of peroxisome proliferator-activated receptor delta signaling (AID 588535; active = well fitted inhibition curve with a large enough effect in the signal ratio, with a control signal flat, not every such curve was filed as active; the % refers to the signal ratio). The procedure, abridged:
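Antagonist-mode qHTS using GeneBLAzer PPAR-delta-UAS-bla HEK293T cells; compound exposure 18 hrs at 37 C over a titration. Ratiometric CCF4 fluorescence at 460/530 nm; concentration-response points fitted to the Hill equation.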
For orientation: Quantitative high-throughput screening tests each substance at several concentrations.

Assay [2] concerns the target Peroxisome proliferator-activated receptor gamma (Homo sapiens) (UniProt P37231). The assay can be described thus: qHTS assay for small molecule agonists of peroxisome proliferator-activated receptor gamma signaling (AID 588536; active = well fitted curve in the direction sought with a large enough effect in the signal ratio, with a control signal flat, not every such curve was filed as active; the % refers to the signal ratio;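 note: 0% = DMSO basal wells and 100% = rosiglitazone at 2 µM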). The procedure, abridged: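 Cells were plated and held 6–6.5 h at 37 C, then compounds were added as a titration series. After a further 16 h, CCF4 dye was loaded for 2 h at room temperature and emission at 460/530 nm recorded.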

Assay [3] shares this target. Put plainly: qHTS assay for small molecule antagonists of peroxisome proliferator-activated receptor gamma signaling (AID 588537; active = well fitted inhibition curve with a large enough effect in the signal ratio, with a control signal flat, not every such curve was filed as active; the % refers to the signal ratio;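 note: reporter cells co-stimulated with 50 nM rosiglitazone agonist during compound treatment; % of control where 0% means no effect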). The procedure, abridged:
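Cell-based beta-lactamase assay; GW9662 served as the antagonist control. Stimulation used rosiglitazone, final 50 nM, 16 h, 37 C.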

The target in assay [4] is Vitamin D3 receptor (Homo sapiens) (UniProt P11473). Put plainly: qHTS assay for small molecule antagonists of vitamin D receptor signaling (AID 588541).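 Note: receptor activated by calcitriol during compound treatment; series mostly up to about 77 µM; % is set by controls: 0 for no effect and ±100 for the full control effect.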 The procedure, abridged:
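Antagonist-mode beta-lactamase reporter assay: HEK293T VDR-UAS-bla cells were exposed to titrated compound alongside 1-alpha,25-dihydroxyvitamin D3 at 3 nM final for 16 h. Values were normalized to the 50 nM agonist control and DMSO basal, with IC50 and efficacy from Hill equation fits.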

Assay [5] shares this target. Put plainly: qHTS assay for small molecule agonists of vitamin D receptor signaling (AID 588543).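 Note: 0% = DMSO basal and 100% = reference agonist control.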 In a few lines: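 Measured: β-lactamase reporter activity (CCF4, 405 nm excitation, 460/530 nm emission) in HEK293T VDR-UAS-bla cells after 16 h compound exposure at 37 °C. Normalization against 50 nM 1α,25-dihydroxyvitamin D3 and DMSO; Hill-fit EC50.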
The nature of assay [6]: qHTS assay for small molecule agonists of retinoid X receptor alpha signaling (AID 588544). The following applies: HEK293T RXRa-UAS-bla, beta-lactamase reporter, 18 h; 530 nm emission.
Assay [7] deals with Retinoic acid receptor RXR-alpha (Homo sapiens) (UniProt P19793). The assay is described as above.
The target in assay [8] is Thyroid hormone receptor beta (Homo sapiens) (UniProt P10828). Put plainly: qHTS assay for small molecule agonists of thyroid hormone receptor beta signaling (AID 588545). The procedure, abridged:
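In this cell-based screen, titrated compounds act on HEK 293 cells held in medium with 2% charcoal/dextran FBS, NEAA and pyruvate for 18 hrs at 37 C. Responses are expressed relative to T3 (10 nM) as 100% and basal DMSO as 0%.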

Assay [9] can be described thus: qHTS assay for small molecule antagonists of retinoid X receptor alpha signaling (AID 588546; active = well fitted inhibition curve with a large enough effect in the signal ratio, with a control signal flat, not every such curve was filed as active; the % refers to the signal ratio;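 note: cells stimulated with 9-cis-retinoic acid as agonist; % is set by controls: 0 for no effect and ±100 for the full control effect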). The note with it: HEK293T RXRa-UAS-bla, beta-lactamase ratio, antagonist mode; measured here: W530 green channel, cytotoxicity proxy. In a few lines: (§1)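 Beta-lactamase reporter inhibition, read as CCF4 fluorescence ratio (ex 405, em 460/530 nm) after 2 h at RT. HEK293T UAS-bla cells, 2500/well, were stimulated with 9-cis-RA at 500 or 100 nM final alongside test compound for 18 h at 37 C.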

In assay [10] the target is Retinoic acid receptor RXR-alpha (Homo sapiens) (UniProt P19793). The assay is described as above. The note with it: HEK293T RXRa-UAS-bla, beta-lactamase ratio, antagonist mode. In a few lines: as §1
Assay [11] addresses Thyroid hormone receptor beta (Homo sapiens) (UniProt P10828). Put plainly: qHTS assay for small molecule antagonists of thyroid hormone receptor beta signaling (AID 588547; active = well fitted inhibition curve with a large enough effect in the signal ratio, with a control signal flat, not every such curve was filed as active; the % refers to the signal ratio;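 note: cells stimulated with 0.4 nM T3 agonist during compound exposure; series mostly up to about 77 µM; % is set by controls: 0 for no effect and ±100 for the full control effect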). The following applies: TR-UAS-bla HEK293, beta-lactamase ratio, antagonist mode, 18 h. The procedure, abridged: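 Inhibition of T3-driven (0.4nM final) beta-lactamase reporter activity was measured over 0.59 nM to 92 uM compound after 18 h at 37 C. The cells were GripTite HEK293 TR-UAS-bla in charcoal/dextran-stripped serum, with CCF4 ratio read-out and IC50 from Hill fits.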

The target in assay [12] is Voltage-gated inwardly rectifying potassium channel KCNH2 (Homo sapiens) (UniProt Q12809). Put plainly: qHTS Assay for Small Molecule Inhibitors of the Human hERG Channel Activity (AID 588834; active = well fitted curve in the direction sought with a large enough effect; an effect the other way counts as inactive or inconclusive;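 note: top concentration of the series differs between compounds; % is set by controls: 0 for no effect and ±100 for the full control effect; lower thallium flux fluorescence means stronger hERG block; nearly all actives have a fitted effect of over 50% in size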). In a few lines: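 Homogeneous FluxOR thallium flux assay using hERG-expressing U2OS cells (BacMam). Compound treatment about 10 minutes preceded stimulation; reduced fluorescence taken as channel block.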

Assay [13] concerns the target Luciferin 4-monooxygenase (Photinus pyralis) (UniProt P08659). Put plainly: Biochemical firefly luciferase enzyme assay for NPC (AID 624030; active = well fitted curve in the direction sought with a large enough effect; an effect the other way counts as inactive or inconclusive;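 note: purified P. pyralis luciferase at 10 nM with luciferin and ATP substrate; series mostly up to about 59 µM; 0% = DMSO and -100% = full luciferase inhibition by PTC124 control; nearly all actives have a fitted effect of over 70% in size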). In a few lines:
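Direct inhibition of firefly luciferase enzyme (10 nM final, 50 mM Tris Acetate) assessed by luminescence within 5 minutes. Percent activity scaled between DMSO and PTC124 positive control, with concentration-effect curves classified by fit quality and response.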

Assay [14] is described as follows: S16 Schwann cell viability assay (CellTiter-Glo assay) (AID 624031; active = well fitted curve in the direction sought with a large enough effect; an effect the other way counts as inactive or inconclusive; note: potency is the fitted concentration of half-maximal effect; nearly all actives have a fitted effect of over 70% in size). In a few lines: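 Rat S16 Schwann cells without reporter constructs received compound or DMSO for 24 h at 37 °C under 5% CO2. Cellular ATP was then quantified by CellTiter-Glo luminescence, with vehicle wells defined as 0% activity and cell-free wells as reference.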
For orientation: ATP-based viability assays read luminescence as a measure of living cells.

SMILES strings stand for the structures. Values joined by “and” are separate entries in the source; they are usually repeats but may differ in a detail not shown here. Equal entries are not always repeated. Results filed as inconclusive are left out. Active and inactive are the calls of the source. Unless noted, calls come from the whole dose curve.

Sequence of Peroxisome proliferator-activated receptor gamma (Homo sapiens) (P37231 whole entry, looked up): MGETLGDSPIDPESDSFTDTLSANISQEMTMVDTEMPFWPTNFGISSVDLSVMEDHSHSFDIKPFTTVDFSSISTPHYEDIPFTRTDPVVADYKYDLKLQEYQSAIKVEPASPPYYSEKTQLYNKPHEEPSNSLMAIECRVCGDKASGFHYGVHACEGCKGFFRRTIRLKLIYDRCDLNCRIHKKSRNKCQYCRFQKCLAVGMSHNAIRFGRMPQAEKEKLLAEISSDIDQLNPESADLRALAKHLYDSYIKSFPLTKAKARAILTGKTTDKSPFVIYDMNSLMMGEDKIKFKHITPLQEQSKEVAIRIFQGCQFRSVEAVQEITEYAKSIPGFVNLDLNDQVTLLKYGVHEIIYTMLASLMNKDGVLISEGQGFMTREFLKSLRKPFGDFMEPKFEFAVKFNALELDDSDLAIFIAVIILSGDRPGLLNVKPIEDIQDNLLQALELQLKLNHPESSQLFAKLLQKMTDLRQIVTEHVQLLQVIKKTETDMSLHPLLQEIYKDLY
Sequence of Retinoic acid receptor RXR-alpha (Homo sapiens) (P19793 whole entry, looked up): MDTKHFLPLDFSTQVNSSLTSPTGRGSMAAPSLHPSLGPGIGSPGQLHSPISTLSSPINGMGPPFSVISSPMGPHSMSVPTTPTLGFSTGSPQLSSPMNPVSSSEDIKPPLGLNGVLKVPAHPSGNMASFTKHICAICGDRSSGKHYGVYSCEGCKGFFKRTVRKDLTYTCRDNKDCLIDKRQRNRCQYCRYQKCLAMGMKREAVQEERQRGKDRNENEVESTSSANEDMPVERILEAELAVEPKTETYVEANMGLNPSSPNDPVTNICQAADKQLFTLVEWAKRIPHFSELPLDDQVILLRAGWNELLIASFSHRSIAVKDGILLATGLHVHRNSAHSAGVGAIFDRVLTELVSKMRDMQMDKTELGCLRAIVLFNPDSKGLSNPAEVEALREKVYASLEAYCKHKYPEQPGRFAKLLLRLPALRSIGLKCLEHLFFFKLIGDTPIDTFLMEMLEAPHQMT
Sequence of Vitamin D3 receptor (Homo sapiens) (P11473 whole entry, looked up): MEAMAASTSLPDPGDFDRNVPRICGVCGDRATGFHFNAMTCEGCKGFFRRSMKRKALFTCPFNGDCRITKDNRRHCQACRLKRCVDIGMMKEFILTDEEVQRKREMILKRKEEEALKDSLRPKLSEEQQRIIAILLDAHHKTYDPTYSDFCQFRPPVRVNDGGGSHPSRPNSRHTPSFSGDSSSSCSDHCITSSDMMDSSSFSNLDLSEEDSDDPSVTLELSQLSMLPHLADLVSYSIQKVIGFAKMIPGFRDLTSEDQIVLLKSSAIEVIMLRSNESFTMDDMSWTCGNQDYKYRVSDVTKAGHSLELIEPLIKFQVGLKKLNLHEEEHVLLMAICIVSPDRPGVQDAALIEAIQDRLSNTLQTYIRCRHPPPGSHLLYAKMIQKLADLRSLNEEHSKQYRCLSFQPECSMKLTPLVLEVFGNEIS
Sequence of Thyroid hormone receptor beta (Homo sapiens) (P10828 whole entry, looked up): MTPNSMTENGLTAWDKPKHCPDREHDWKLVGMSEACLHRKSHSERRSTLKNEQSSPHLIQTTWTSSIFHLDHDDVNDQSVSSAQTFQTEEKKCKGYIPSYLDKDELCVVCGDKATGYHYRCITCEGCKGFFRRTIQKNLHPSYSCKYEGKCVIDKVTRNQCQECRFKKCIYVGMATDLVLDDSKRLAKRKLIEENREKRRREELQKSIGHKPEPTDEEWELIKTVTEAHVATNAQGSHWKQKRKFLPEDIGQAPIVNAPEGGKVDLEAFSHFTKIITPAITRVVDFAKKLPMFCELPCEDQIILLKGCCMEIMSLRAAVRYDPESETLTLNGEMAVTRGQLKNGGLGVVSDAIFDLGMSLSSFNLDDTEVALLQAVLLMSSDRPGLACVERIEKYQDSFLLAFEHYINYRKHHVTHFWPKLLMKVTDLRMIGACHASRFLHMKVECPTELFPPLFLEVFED
Sequence of Peroxisome proliferator-activated receptor delta (Homo sapiens) (Q03181 whole entry, looked up): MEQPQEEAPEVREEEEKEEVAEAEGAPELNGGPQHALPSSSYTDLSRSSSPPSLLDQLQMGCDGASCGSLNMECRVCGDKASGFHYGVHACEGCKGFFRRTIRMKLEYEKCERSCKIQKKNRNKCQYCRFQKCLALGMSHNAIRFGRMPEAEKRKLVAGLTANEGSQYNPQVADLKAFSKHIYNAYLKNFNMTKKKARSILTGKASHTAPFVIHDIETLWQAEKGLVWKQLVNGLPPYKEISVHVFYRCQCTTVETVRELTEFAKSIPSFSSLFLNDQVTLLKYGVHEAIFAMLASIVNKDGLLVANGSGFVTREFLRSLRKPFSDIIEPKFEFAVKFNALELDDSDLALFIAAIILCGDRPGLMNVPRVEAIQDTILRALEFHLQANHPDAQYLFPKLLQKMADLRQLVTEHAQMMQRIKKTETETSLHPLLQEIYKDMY
Sequence of Luciferin 4-monooxygenase (Photinus pyralis) (P08659 whole entry, looked up): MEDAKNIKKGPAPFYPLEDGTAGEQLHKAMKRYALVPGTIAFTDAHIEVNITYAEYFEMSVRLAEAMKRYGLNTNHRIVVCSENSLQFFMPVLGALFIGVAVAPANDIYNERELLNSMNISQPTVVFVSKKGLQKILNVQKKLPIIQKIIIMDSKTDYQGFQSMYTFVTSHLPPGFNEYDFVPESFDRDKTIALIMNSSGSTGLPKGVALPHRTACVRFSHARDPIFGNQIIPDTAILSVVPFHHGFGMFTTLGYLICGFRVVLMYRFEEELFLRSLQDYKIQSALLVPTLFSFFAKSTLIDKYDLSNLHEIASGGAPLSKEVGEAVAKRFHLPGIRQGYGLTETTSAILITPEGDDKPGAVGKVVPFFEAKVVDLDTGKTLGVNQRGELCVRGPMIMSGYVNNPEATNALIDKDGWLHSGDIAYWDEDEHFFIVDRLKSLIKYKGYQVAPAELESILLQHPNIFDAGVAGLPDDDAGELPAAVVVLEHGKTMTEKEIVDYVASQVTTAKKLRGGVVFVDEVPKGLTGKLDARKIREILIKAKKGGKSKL
Sequence of Voltage-gated inwardly rectifying potassium channel KCNH2 (Homo sapiens) (Q12809 whole entry, looked up): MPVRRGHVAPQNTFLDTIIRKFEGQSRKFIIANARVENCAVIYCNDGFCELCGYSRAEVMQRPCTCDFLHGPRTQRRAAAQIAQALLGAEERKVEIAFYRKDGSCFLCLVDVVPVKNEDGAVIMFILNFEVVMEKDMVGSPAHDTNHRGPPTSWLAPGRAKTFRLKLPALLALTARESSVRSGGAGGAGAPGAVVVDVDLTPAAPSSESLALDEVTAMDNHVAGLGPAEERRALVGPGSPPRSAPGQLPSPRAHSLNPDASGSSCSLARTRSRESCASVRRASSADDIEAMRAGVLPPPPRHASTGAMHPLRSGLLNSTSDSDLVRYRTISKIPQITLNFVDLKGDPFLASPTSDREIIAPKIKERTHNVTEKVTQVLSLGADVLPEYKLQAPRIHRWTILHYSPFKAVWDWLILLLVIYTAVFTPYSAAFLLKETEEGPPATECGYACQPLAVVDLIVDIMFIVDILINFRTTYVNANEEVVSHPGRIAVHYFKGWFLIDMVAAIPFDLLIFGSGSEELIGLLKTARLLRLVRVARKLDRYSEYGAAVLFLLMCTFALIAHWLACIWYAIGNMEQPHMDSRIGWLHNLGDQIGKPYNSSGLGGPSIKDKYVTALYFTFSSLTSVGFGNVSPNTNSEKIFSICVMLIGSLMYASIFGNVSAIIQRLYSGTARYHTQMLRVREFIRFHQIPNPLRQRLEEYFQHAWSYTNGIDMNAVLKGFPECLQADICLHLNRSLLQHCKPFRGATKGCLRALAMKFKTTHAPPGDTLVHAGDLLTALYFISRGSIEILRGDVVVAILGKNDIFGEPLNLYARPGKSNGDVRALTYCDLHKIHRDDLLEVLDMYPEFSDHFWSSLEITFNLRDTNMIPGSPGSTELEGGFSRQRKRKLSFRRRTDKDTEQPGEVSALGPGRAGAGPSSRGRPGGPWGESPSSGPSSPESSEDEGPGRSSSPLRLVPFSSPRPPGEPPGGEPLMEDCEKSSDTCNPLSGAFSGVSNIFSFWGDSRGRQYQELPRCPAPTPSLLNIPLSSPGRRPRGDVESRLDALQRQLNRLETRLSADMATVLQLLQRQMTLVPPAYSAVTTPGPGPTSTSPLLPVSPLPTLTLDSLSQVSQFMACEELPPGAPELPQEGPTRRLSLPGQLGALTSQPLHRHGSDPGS

In the case of `COc1cc(C=O)ccc1O`, the call in assay [1], in assay [2], in assay [3], in [4], in [5] and in assay [8] was inactive. Further, the max response in assay [6] is -4.86%; in [9] it was -4.04% and -15.4%; in assay [10], 30% (inactive) and 5.74% (inactive). For the same compound, the Potency entry in assay [7], in [12] and in assay [13] was “inactive” throughout. Also, the activity change % (negative = inhibition) in assay [11] is 9.41% (inactive) and -10.4% (inactive).

Turning to `O=C(c1ccccc1)c1ccccc1`, the call in assay [1], in assay [4] and in [5] was inactive. Moreover, the max response was -13.1% and -5.43% in assay [6]; -0.815% and -2.27% in [9]; 29.2% (inactive) and -10.9% (inactive) in assay [10]. In [7], the Potency result was “inactive”.

Turning to `CCCC(=O)c1cc(O)c(O)cc1O`, the call in assay [1], in assay [2], in assay [3], in assay [4], in assay [5] and in [8] was inactive. Moreover, the max response is 11.4% in assay [6], 4.85% in assay [9] and 15.9% (inactive) in assay [10]. In addition, the Potency result in assay [7] and in assay [12] was “inactive” in each case. Besides, in [11], the activity change % (negative = inhibition) was -21% (inactive).

In the case of `Oc1ccccc1`, the result in assay [1] and in [2] was inactive. Also, the max response in assay [9] is -7.3% and -10.8% and -13%; in assay [10], 17.6% (inactive) and -10.1% (inactive) and 2.32% (inactive). In addition, the Potency result in assay [12] and in assay [13] was “inactive” throughout.

Take `CCCCCCCCCCCC[N+](C)(C)Cc1ccccc1`: the outcome in assay [1], in assay [2], in assay [3], in assay [4], in [5] and in [8] was inactive. Besides, in assay [11], the activity change % (negative = inhibition) is -19.6% (inactive).

In the case of `C[C@]12CCC(=O)C=C1CC[C@@H]1[C@@H]2[C@@H](O)C[C@@]2(C)[C@H]1CC[C@]2(O)C(=O)COC(=O)CCC(=O)O`, the Potency result in assay [12] is “inactive”.

As for `Cc1ccc(O)cc1`, the result in [1], in assay [2], in assay [3], in [4], in [5] and in assay [8] was inactive. Besides, the max response is -3.32% in assay [6], -4.07% in [9] and 9.57% (inactive) in assay [10]. For the same compound, the Potency entry in assay [7] and in [12] was “inactive” in each case. Moreover, the activity change % (negative = inhibition) in [11] was -4.08% (inactive).

As for `Brc1ccccc1-c1ccccc1`, the call in assay [4], in [5] and in [8] was inactive. Further, the max response in [6] was 10.3%; in assay [9], 1.21%; in assay [10], -2.01% (inactive). In addition, the Potency result in [7] and in [13] was “inactive” throughout. Also, the activity change % (negative = inhibition) in assay [11] was -16.6% (inactive).

As to `O=C(Nc1ccc(Cl)cc1)Nc1ccc(Cl)c(Cl)c1`, in assay [8], the call was inactive.

In the case of `CCCCCCCCCCCCCCCC[n+]1ccccc1`, the result in assay [1], in [2] and in assay [5] was inactive. Also, the max response in [6] is 3.2%; in assay [9] it was 11.3%; in assay [10], -34.1% (inactive). The Potency entry in [7] and in assay [13] was “inactive” each time. Also, the Potency in [14] is 36.1 µM (active).

As to `CC(C)(c1ccc(O)cc1)c1ccc(O)cc1`, the compound was classed as inactive in assay [1] and in assay [8]. Besides, the max response in assay [9] was -4.03% and -11.6%; in assay [10] it was -28% (inactive) and 10.2% (inactive).

As for `O=C(NO)c1ccccc1`, the result in [4], in assay [5] and in assay [8] was inactive. Also, the max response in [9] was -10.6%; in assay [10], -9.23% (inactive). Also, the activity change % (negative = inhibition) in [11] was -5.82% (inactive). Moreover, the Potency result in assay [12] and in [13] was “inactive” in each case.

Consider `CC(C)C(C)(C)C(C)(C)C(C)(C)S`, for which the compound was called inactive in assay [1], in [2], in assay [3], in assay [4] and in [5]. Further, the max response in assay [6] is -6.07% and -23.3%; in [9], -12% and -14.7%; in assay [10], 11.7% (inactive) and -0.658% (inactive). The Potency result in [7], in assay [12] and in assay [13] was “inactive” each time. In [11], the activity change % (negative = inhibition) is 1.2% (inactive) and -6.79% (inactive).

On to `C1=CC2C3C=CC(C3)C2C1` (centres undefined), for which the result in assay [2], in [4], in assay [5] and in [8] was inactive. Moreover, the max response in assay [6] is 15.9%. Also, the Potency result in assay [7], in assay [12] and in assay [13] was “inactive” in each case. In addition, the activity change % (negative = inhibition) in [11] is 2.01% (inactive).

Regarding `CCCCC(CC)COC(=O)c1ccccc1C(=O)O` (centres undefined), the compound was classed as inactive in assay [1], in assay [4], in [5] and in [8]. The max response in assay [6] was 0.375% and 2.79%; in assay [9] it was -0.199% and -12.8%; in [10], -7.29% (inactive) and -5.81% (inactive). Further, the Potency result in assay [7] and in assay [12] was “inactive” each time. Further, in assay [11], the activity change % (negative = inhibition) was -5.5% (inactive) and 6.91% (inactive).

With `Cc1ncc(CO)c(CO)c1O`, the call in assay [1], in assay [2], in [3], in assay [4] and in assay [5] was inactive. Also, the values for the max response in assay [6], in assay [9] and in [10] were -11.9%, -0.0047% and 7.42% (inactive), respectively. Moreover, the Potency entry in [7] and in assay [13] was “inactive” throughout.

As to `CC(C)(C)c1ccc(O)c(O)c1`, the compound was called inactive in assay [1], in assay [2], in assay [3], in assay [4], in [5] and in assay [8]. The max response in assay [9] was 3.05% and -10.4%; in assay [10], -35.8% (inactive) and -24.1% (inactive). Further, the activity change % (negative = inhibition) in assay [11] was -12.4% (inactive) and -14.4% (inactive). Besides, the Potency result in [12] is “inactive”.

Regarding `CC(=O)OC/C=C(C)/C=C/C=C(C)/C=C/C1=C(C)CCCC1(C)C`, the result in assay [1], in assay [2], in assay [4], in [5] and in assay [8] was inactive. Moreover, the max response in assay [9] is 10.5%; in assay [10], 0.429% (inactive). The activity change % (negative = inhibition) in assay [11] was 1.82% (inactive). The Potency entry in assay [12] and in assay [13] was “inactive” throughout.

In the case of `COC(=O)c1c(Cl)c(Cl)c(C(=O)OC)c(Cl)c1Cl`, the compound was classed as inactive in [1], in assay [3], in assay [4], in [5] and in assay [8]. The max response in [6] was -4.07%; in [9] it was -11.5%; in assay [10], 4.25% (inactive). Moreover, the Potency result in [7] is “inactive”. Moreover, the activity change % (negative = inhibition) in assay [11] was 3.31% (inactive).

In the case of `Nc1ccc(O)cc1`, the compound was called inactive in assay [3] and in assay [5]. Moreover, the max response was 21.6% in assay [6], -3.95% in assay [9] and -4.53% (inactive) in [10]. In addition, the Potency entry in assay [7] and in [12] was “inactive” throughout.

As to `O=C(Oc1ccccc1)c1ccccc1O`, the compound was classed as inactive in assay [2], in assay [3] and in assay [8]. The max response in [9] is 8.83% and -6.1%; in assay [10], 0.088% (inactive) and -1.29% (inactive). The activity change % (negative = inhibition) in [11] is -5.55% (inactive) and -2.84% (inactive). In addition, the Potency entry in [13] is “inactive”.
